Reference: PubChem BioAssay AID1159580 (chemical genetic matrix, 2015)
“And” between values parts separate entries of the source, which are not always exact repeats. Equal entries are not always repeated. Out of some 5,500 compounds screened, about 2,000 (36%) were called active. Another 18% or so got no clear call; they are omitted. No stated cut-off is given here; in the data, active means normalized growth mostly below about 0.91 (no sharp cut-off); inconclusive means no clear call, values can overlap the other calls; inactive means mostly above about 0.92. The list shows a part of the results.

Assay: chemical genetic growth profiling, strain panel (AID 1159580);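 further: tested at 20 µM; growth read once vehicle control cultures reached saturation at 30 °C; 1 = growth at the plate median or of vehicle wells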
Details: S. cerevisiae deletion strains, growth OD

Measured: normalized growth

CO/N=C(\C(=O)NC1C(=O)N2C(C(=O)O)=C(COC(N)=O)CSC12)c1ccco1 (configuration not stated)
0.0608 (active) and 1.03 (inactive): locus YJL095W, strain BCK1, stronger effect = lower value
0.0514 (active) and 1.05 (inactive): locus YHR030C, strain SLT2, stronger effect = lower value
inactive: locus YAL021C, strain ccr4, stronger effect = lower value 0.988 | locus YAL026C, strain drs2, stronger effect = lower value 0.984 | locus YAL030W, strain snc1, stronger effect = lower value 0.977 | locus YBL061C, strain skt5, stronger effect = lower value 0.967 | locus YBR009C, strain hhf1, stronger effect = lower value 0.985 | locus YBR023C, strain chs3, stronger effect = lower value 0.964 | locus YBR171W, strain sec66, stronger effect = lower value 0.958 | locus YBR231C, strain swc5, stronger effect = lower value 0.971 | locus YBR279W, strain paf1, stronger effect = lower value 0.975 | locus YCL011C, strain gbp2, stronger effect = lower value 0.968 | locus YCL016C, strain dcc1, stronger effect = lower value 0.969 | locus YCL061C, strain MRC1, stronger effect = lower value 0.969 | locus YCL069W, strain vba3, stronger effect = lower value 0.977 | locus YCR088W, strain abp1, stronger effect = lower value 0.975 | locus YDL005C, strain med2, stronger effect = lower value 0.969 | locus YDL040C, strain nat1, stronger effect = lower value 0.981 | locus YDR001C, strain nth1, stronger effect = lower value 0.976 | locus YDR069C, strain doa4, stronger effect = lower value 0.988 | locus YDR137W, strain rgp1, stronger effect = lower value 0.945 | locus YDR159W, strain sac3, stronger effect = lower value 0.99 | locus YDR195W, strain ref2 1 | locus YDR297W, strain sur2, stronger effect = lower value 0.972 | locus YDR334W, strain swr1, stronger effect = lower value 0.966 | locus YDR335W, strain msn5, stronger effect = lower value 0.975 | locus YDR392W, strain spt3, stronger effect = lower value 0.894 | locus YEL003W, strain gim4, stronger effect = lower value 0.997 | locus YEL037C, strain rad23, stronger effect = lower value 0.967 | locus YEL061C, strain CIN8 (second series), stronger effect = lower value 0.976 | locus YER015W, strain faa2, stronger effect = lower value 0.968 | locus YER016W, strain bim1, stronger effect = lower value 0.992 | locus YER111C, strain swi4, stronger effect = lower value 0.976 | locus YER155C, strain BEM2 (second series), stronger effect = lower value 0.969 | locus YFR010W, strain ubp6, stronger effect = lower value 0.966 | locus YGL167C, strain pmr1, stronger effect = lower value 0.96 | locus YGL173C, strain kem1, stronger effect = lower value 0.969 | locus YGL227W, strain vid30, stronger effect = lower value 0.978 | locus YGL240W, strain doc1, stronger effect = lower value 0.989 | locus YGL253W, strain hxk2, stronger effect = lower value 0.99 | locus YHR013C, strain ard1, stronger effect = lower value 0.964 | locus YHR027C, strain rpn1, stronger effect = lower value 0.978 | locus YHR079C, strain IRE1, stronger effect = lower value 1.08 | locus YHR142W, strain chs7, stronger effect = lower value 0.926 | locus YJL092W, strain hpr5, stronger effect = lower value 0.98 | locus YJL095W, strain BCK1 (second series), stronger effect = lower value 0.98 | locus YJL115W, strain asf1, stronger effect = lower value 0.983 | locus YJL129C, strain trk1, stronger effect = lower value 0.971 | locus YJL154C, strain vps35, stronger effect = lower value 0.971 | locus YJL164C, strain tpk1, stronger effect = lower value 0.977 | locus YJL166W, strain qcr8, stronger effect = lower value 0.962 | locus YJL187C, strain SWE1, stronger effect = lower value 0.971 | locus YJR066W, strain TOR1, stronger effect = lower value 0.972 | locus YKL160W, strain elf1, stronger effect = lower value 0.961 | locus YKR026C, strain gcn3, stronger effect = lower value 0.98 | locus YKR091W, strain srl3, stronger effect = lower value 0.98 | locus YLL001W, strain dnm1, stronger effect = lower value 0.944 | locus YLL026W, stronger effect = lower value 0.991 | locus YLL041C, strain sdh2, stronger effect = lower value 0.971 | locus YLR027C, strain aat2, stronger effect = lower value 0.981 | locus YLR113W, strain HOG1, stronger effect = lower value 1.07 | locus YLR221C, strain rsa3, stronger effect = lower value 0.956 | locus YLR258W, strain gsy2, stronger effect = lower value 0.975 | locus YLR262C, strain YPT6 (second series), stronger effect = lower value 0.967 | locus YLR320W, strain mms22, stronger effect = lower value 0.93 | locus YLR342W, strain FKS1, stronger effect = lower value 0.972 | locus YLR357W, strain rsc2, stronger effect = lower value 0.963 | locus YLR370C, strain arc18, stronger effect = lower value 0.963 | locus YLR384C, strain iki3, stronger effect = lower value 0.968 | locus YML120C, strain ndi1, stronger effect = lower value 0.965 | locus YMR058W, strain fet3, stronger effect = lower value 0.968 | locus YMR125W, strain sto1, stronger effect = lower value 0.979 | locus YMR129W, stronger effect = lower value 0.983 | locus YMR205C, strain PFK2, stronger effect = lower value 0.949 | locus YMR231W, strain pep5, stronger effect = lower value 0.968 | locus YNL071W, strain lat1, stronger effect = lower value 0.974 | locus YNL183C, strain NPR1, stronger effect = lower value 0.966 | locus YNL209W, strain ssb2, stronger effect = lower value 0.985 | locus YNL248C, strain rpa49, stronger effect = lower value 0.966 | locus YNL322C, strain KRE1 (second series), stronger effect = lower value 0.969 | locus YNR049C, strain mso1, stronger effect = lower value 0.978 | locus YOR001W, strain rrp6, stronger effect = lower value 0.984 | locus YOR070C, strain gyp1, stronger effect = lower value 0.988 | locus YOR080W, strain dia2, stronger effect = lower value 0.986 | locus YOR083W, strain WHI5, stronger effect = lower value 0.953 | locus YOR106W, strain vam3, stronger effect = lower value 0.951 | locus YOR231W, strain MKK1, stronger effect = lower value 1.06 | locus YOR265W, strain rbl2, stronger effect = lower value 0.991 | locus YOR270C, strain vph1, stronger effect = lower value 0.96 | locus YOR290C, strain snf2, stronger effect = lower value 0.958 | locus YPL051W, strain arl3, stronger effect = lower value 0.97 | locus YPL078C, strain atp4, stronger effect = lower value 0.957 | locus YPL106C, strain sse1, stronger effect = lower value 0.941 | locus YPL240C, strain hsp82, stronger effect = lower value 0.982 | locus YPL256C, strain CLN2, stronger effect = lower value 1.07
active: locus YBR021W, strain FUR4, stronger effect = lower value 0.0938 | locus YBR229C, strain ROT2, stronger effect = lower value 0.0259 | locus YCL029C, strain bik1, stronger effect = lower value 0.0647 | locus YDL035C, strain GPR1, stronger effect = lower value 0.0509 | locus YDL074C, strain BRE1, stronger effect = lower value 0.0872 | locus YDL101C, strain DUN1, stronger effect = lower value 0.0518 | locus YDL185W, strain tfp1, stronger effect = lower value 0.0709 | locus YDL192W, strain arf1, stronger effect = lower value 0.0602 | locus YDR101C, strain arx1, stronger effect = lower value 0.0636 | locus YDR162C, strain NBP2, stronger effect = lower value 0.0497 | locus YDR318W, strain mcm21, stronger effect = lower value 0.062 | locus YDR388W, stronger effect = lower value 0.0594 | locus YDR502C, strain sam2, stronger effect = lower value 0.057 | locus YEL061C, strain CIN8, stronger effect = lower value 0.0491 | locus YER110C, stronger effect = lower value 0.0738 | locus YER155C, strain BEM2, stronger effect = lower value 0.0713 | locus YER167W, strain BCK2, stronger effect = lower value 0.0538 | locus YGL078C, strain dbp3, stronger effect = lower value 0.387 | locus YGL086W, strain mad1, stronger effect = lower value 0.0523 | locus YGL248W, strain PDE1, stronger effect = lower value 0.0434 | locus YGR135W, strain pre9, stronger effect = lower value 0.0617 | locus YGR252W, strain gcn5, stronger effect = lower value 0.126 | locus YHR079C, strain IRE1 (second series), stronger effect = lower value 0.0616 | locus YHR094C, strain hxt1, stronger effect = lower value 0.0582 | locus YHR129C, strain ARP1, stronger effect = lower value 0.056 | locus YHR200W, strain rpn10, stronger effect = lower value 0.0599 | locus YIL066C, strain RNR3, stronger effect = lower value 0.0444 | locus YIL073C, strain SPO22, stronger effect = lower value 0.121 | locus YIL125W, strain kgd1, stronger effect = lower value 0.161 | locus YIR030C, strain dcg1, stronger effect = lower value 0.0751 | locus YJL134W, strain LCB3, stronger effect = lower value 0.0455 | locus YJL168C, strain set2, stronger effect = lower value 0.0569 | locus YJL187C, strain SWE1 (second series), stronger effect = lower value 0.0486 | locus YJR043C, strain POL32, stronger effect = lower value 0.0695 | locus YKL009W, strain mrt4, stronger effect = lower value 0.311 | locus YKL068W, stronger effect = lower value 0.575 | locus YKL085W, strain MDH1 (second series), stronger effect = lower value 0.0978 | locus YKL085W, strain MDH1, stronger effect = lower value 0.0978 | locus YKL190W, strain CNB1, stronger effect = lower value 0.0476 | locus YKR001C, strain vps1, stronger effect = lower value 0.0619 | locus YLR039C, strain RIC1, stronger effect = lower value 0.0948 | locus YLR058C, strain SHM2, stronger effect = lower value 0.0436 | locus YLR102C, strain apc9, stronger effect = lower value 0.0609 | locus YLR262C, strain YPT6, stronger effect = lower value 0.107 | locus YLR268W, strain sec22, stronger effect = lower value 0.0592 | locus YLR330W, strain CHS5, stronger effect = lower value 0.053 | locus YLR342W, strain FKS1 (second series), stronger effect = lower value 0.0595 | locus YLR371W, strain rom2, stronger effect = lower value 0.0612 | locus YLR418C, strain cdc73, stronger effect = lower value 0.096 | locus YML016C, strain PPZ1, stronger effect = lower value 0.0484 | locus YML032C, strain rad52, stronger effect = lower value 0.0647 | locus YML124C, strain tub3, stronger effect = lower value 0.0613 | locus YMR078C, strain ctf18, stronger effect = lower value 0.0716 | locus YMR223W, strain ubp8, stronger effect = lower value 0.0609 | locus YMR263W, strain SAP30, stronger effect = lower value 0.0627 | locus YMR307W, strain GAS1, stronger effect = lower value 0.13 | locus YNL067W, strain RPL9B, stronger effect = lower value 0.0518 | locus YNL233W, strain BNI4, stronger effect = lower value 0.061 | locus YNL250W, strain rad50, stronger effect = lower value 0.297 | locus YNL271C, strain bni1, stronger effect = lower value 0.224 | locus YNL298W, strain CLA4, stronger effect = lower value 0.235 | locus YNL307C, strain MCK1, stronger effect = lower value 0.0668 | locus YNL322C, strain KRE1, stronger effect = lower value 0.0494 | locus YNR052C, strain pop2, stronger effect = lower value 0.0644 | locus YOL012C, strain htz1 0.173 | locus YOL147C, strain pex11, stronger effect = lower value 0.0578 | locus YOR061W, strain CKA2, stronger effect = lower value 0.0318 | locus YOR069W, strain VPS5, stronger effect = lower value 0.0536 | locus YOR136W, strain idh2, stronger effect = lower value 0.067 | locus YOR144C, strain elg1, stronger effect = lower value 0.0595 | locus YOR184W, strain ser1, stronger effect = lower value 0.062 | locus YOR316C, strain cot1, stronger effect = lower value 0.0579 | locus YPR119W, strain clb2, stronger effect = lower value 0.0597 | locus YPR141C, strain kar3, stronger effect = lower value 0.56 | locus YPR163C, strain tif3, stronger effect = lower value 0.0674 | locus YPR167C, strain met16, stronger effect = lower value 0.0656 | strain wtn01, stronger effect = lower value 0.0569
